Measurements from the supplement of paper PMC8728848.
This is one part of a sample in which the strongest signals are shown more often than they occur.

Columns and labels:
Assay in all cases: glycan array binding signal (z-score within array); higher = stronger binding
Conditions in all cases: glycan notation: IUPAC condensed, linker removed
[1] = biological target: Fuc(a1-2)Gal(b1-3)GalNAc(b1-3)Gal(a1-4)Gal(b1-4)Glc
Outline: (§1)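 Columns mapping to the same glycan were averaged after glycan names were converted to IUPAC-condensed notation. The data come from 3228 arrays in the Consortium for Functional Glycomics database, limited to those with an available protein sequence. Binding is reported as a within-array Z-score averaged across arrays of one protein sequence and across linkers.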

[2] = biological target: Fuc(a1-2)Gal(b1-4)[Fuc(a1-3)]GlcNAc(b1-3)Gal(b1-4)[Fuc(a1-3)]GlcNAc(b1-3)Gal(b1-4)[Fuc(a1-3)]GlcNAc
Outline: as §1

[3] = biological target: Fuc(a1-3)[Gal(b1-4)]GlcNAc
Outline: as §1

Gal(a1-2)Gal = biological target: Gal(a1-2)Gal
Outline: as §1

Gal(a1-3)Gal(b1-3)GlcNAc = biological target: Gal(a1-3)Gal(b1-3)GlcNAc
Outline: as §1

Gal(a1-3)Gal(b1-4)Glc = biological target: Gal(a1-3)Gal(b1-4)Glc
Outline: as §1

[4] = biological target: Gal(b1-3)[Neu5Ac(a2-6)]GalNAc
Outline: as §1

[5] = biological target: GlcNAc(b1-3)Gal(b1-3)GalNAc
Outline: as §1

[6] = biological target: GlcNAc(b1-4)GlcNAc(b1-4)GlcNAc
Outline: as §1

[7] = biological target: GlcNAc(b1-6)Gal(b1-4)GlcNAc
Outline: as §1

Kdn(a2-3)Gal(b1-4)GlcNAc = biological target: Kdn(a2-3)Gal(b1-4)GlcNAc
Outline: as §1

[8] = biological target: Man(a1-2)Man(a1-3)[Man(a1-2)Man(a1-6)]Man(a1-6)[Man(a1-2)Man(a1-2)Man(a1-3)]Man(b1-4)GlcNAc(b1-4)GlcNAc
Outline: as §1

[9] = biological target: Man(a1-3)[Man(a1-6)]Man(a1-6)[Man(a1-3)]Man(b1-4)GlcNAc(b1-4)GlcNAc
Outline: as §1

[10] = biological target: Neu5Ac(a2-3)Gal(b1-3)[Neu5Ac(a2-3)Gal(b1-4)]GlcNAc
Outline: as §1

[11] = biological target: Neu5Ac(a2-3)Gal(b1-4)[Fuc(a1-3)]GlcNAc(b1-3)Gal
Outline: as §1

[12] = biological target: Neu5Ac(a2-8)Neu5Ac(a2-3)[GalNAc(b1-4)]Gal(b1-4)Glc
Outline: as §1

[13] = biological target: Neu5Ac(a2-8)Neu5Ac(a2-8)Neu5Ac(a2-3)[GalNAc(b1-4)]Gal(b1-4)Glc
Outline: as §1

Fuc(a1-2)Gal(b1-4)GlcNAc = biological target: Fuc(a1-2)Gal(b1-4)GlcNAc
Outline: as §1

[14] = biological target: Fuc(a1-3)[Gal(b1-4)]GlcNAc(b1-4)Gal(b1-4)[Fuc(a1-3)]GlcNAc(b1-4)Gal(b1-4)[Fuc(a1-3)]GlcNAc
Outline: as §1

[15] = biological target: Fuc(a1-3)[GalNAc(b1-4)]GlcNAc
Outline: as §1

[16] = biological target: Gal(b1-4)GlcNAc(b1-3)Gal(b1-4)Glc
Outline: as §1

Gal3S(b1-4)GlcNAc6S = biological target: Gal3S(b1-4)GlcNAc6S
Outline: as §1

Gal3S6S(b1-4)GlcNAc6S = biological target: Gal3S6S(b1-4)GlcNAc6S
Outline: as §1

[17] = biological target: GalNAc(b1-3)Gal(a1-4)Gal(b1-4)GlcNAc
Outline: as §1

GlcNAc(b1-3)GalNAc = biological target: GlcNAc(b1-3)GalNAc
Outline: as §1

[18] = biological target: GlcNAc(b1-4)GlcNAc(b1-4)GlcNAc(b1-4)GlcNAc(b1-4)GlcNAc
Outline: as §1

[19] = biological target: Man(a1-3)[Man(a1-6)]Man(a1-6)[Man(a1-2)Man(a1-3)]Man(b1-4)GlcNAc(b1-4)GlcNAc
Outline: as §1

[20] = biological target: Neu5Ac(a2-3)Gal(b1-4)GlcNAc6S
Outline: as §1

[21] = biological target: Neu5Ac(a2-6)Gal(b1-4)GlcNAc6S
Outline: as §1

[22] = biological target: Neu5Ac(a2-8)Neu5Ac(a2-8)Neu5Ac
Outline: as §1

[23] = biological target: Neu5Ac(a2-8)Neu5Ac(a2-8)Neu5Ac(a2-3)Gal(b1-4)Glc
Outline: as §1

B1: DEC205 (Homo sapiens), O60449 (protein)
chain: MRTGWATPRRPAGLLMLLFWFFDLAEPSGRAANDPFTIVHGNTGKCIKPVYGWIVADDCDETEDKLWKWVSQHRLFHLHSQKCLGLDITKSVNELRMFSCDSSAMLWWKCEHHSLYGAARYRLALKDGHGTAISNASDVWKKGGSEESLCDQPYHEIYTRDGNSYGRPCEFPFLIDGTWHHDCILDEDHSGPWCATTLNYEYDRKWGICLKPENGCEDNWEKNEQFGSCYQFNTQTALSWKEAYVSCQNQGADLLSINSAAELTYLKEKEGIAKIFWIGLNQLYSARGWEWSDHKPLNFLNWDPDRPSAPTIGGSSCARMDAESGLWQSFSCEAQLPYVCRKPLNNTVELTDVWTYSDTRCDAGWLPNNGFCYLLVNESNSWDKAHAKCKAFSSDLISIHSLADVEVVVTKLHNEDIKEEVWIGLKNINIPTLFQWSDGTEVTLTYWDENEPNVPYNKTPNCVSYLGELGQWKVQSCEEKLKYVCKRKGEKLNDASSDKMCPPDEGWKRHGETCYKIYEDEVPFGTNCNLTITSRFEQEYLNDLMKKYDKSLRKYFWTGLRDVDSCGEYNWATVGGRRRAVTFSNWNFLEPASPGGCVAMSTGKSVGKWEVKDCRSFKALSICKKMSGPLGPEEASPKPDDPCPEGWQSFPASLSCYKVFHAERIVRKRNWEEAERFCQALGAHLSSFSHVDEIKEFLHFLTDQFSGQHWLWIGLNKRSPDLQGSWQWSDRTPVSTIIMPNEFQQDYDIRDCAAVKVFHRPWRRGWHFYDDREFIYLRPFACDTKLEWVCQIPKGRTPKTPDWYNPDRAGIHGPPLIIEGSEYWFVADLHLNYEEAVLYCASNHSFLATITSFVGLKAIKNKIANISGDGQKWWIRISEWPIDDHFTYSRYPWHRFPVTFGEECLYMSAKTWLIDLGKPTDCSTKLPFICEKYNVSSLEKYSPDSAAKVQCSEQWIPFQNKCFLKIKPVSLTFSQASDTCHSYGGTLPSVLSQIEQDFITSLLPDMEATLWIGLRWTAYEKINKWTDNRELTYSNFHPLLVSGRLRIPENFFEEESRYHCALILNLQKSPFTGTWNFTSCSERHFVSLCQKYSEVKSRQTLQNASETVKYLNNLYKIIPKTLTWHSAKRECLKSNMQLVSITDPYQQAFLSVQALLHNSSLWIGLFSQDDELNFGWSDGKRLHFSRWAETNGQLEDCVVLDTDGFWKTVDCNDNQPGAICYYSGNETEKEVKPVDSVKCPSPVLNTPWIPFQNCCYNFIITKNRHMATTQDEVHTKCQKLNPKSHILSIRDEKENNFVLEQLLYFNYMASWVMLGITYRNNSLMWFDKTPLSYTHWRAGRPTIKNEKFLAGLSTDGFWDIQTFKVIEEAVYFHQHSILACKIEMVDYKEEHNTTLPQFMPYEDGIYSVIQKKVTWYEALNMCSQSGGHLASVHNQNGQLFLEDIVKRDGFPLWVGLSSHDGSESSFEWSDGSTFDYIPWKGQTSPGNCVLLDPKGTWKHEKCNSVKDGAICYKPTKSKKLSRLTYSSRCPAAKENGSRWIQYKGHCYKSDQALHSFSEAKKLCSKHDHSATIVSIKDEDENKFVSRLMRENNNITMRVWLGLSQHSVDQSWSWLDGSEVTFVKWENKSKSGVGRCSMLIASNETWKKVECEHGFGRVVCKVPLGPDYTAIAIIVATLSILVLMGGLIWFLFQRHRLHLAGFSSVRYAQGVNEDEIMLPSFHD
glycan array binding signal (z-score) [1]: -0.222 | glycan array binding signal (z-score) [2]: 1.97 | glycan array binding signal (z-score) [3]: -0.335 | glycan array binding signal (z-score) (Gal(a1-2)Gal): -0.046 | glycan array binding signal (z-score) (Gal(a1-3)Gal(b1-3)GlcNAc): -0.064 | glycan array binding signal (z-score) (Gal(a1-3)Gal(b1-4)Glc): 1.66 | glycan array binding signal (z-score) [4]: -0.279 | glycan array binding signal (z-score) [5]: -0.229 | glycan array binding signal (z-score) [6]: 3.79 | glycan array binding signal (z-score) [7]: -0.071 | glycan array binding signal (z-score) (Kdn(a2-3)Gal(b1-4)GlcNAc): 1.75 | glycan array binding signal (z-score) [8]: 0.357 | glycan array binding signal (z-score) [9]: -0.154 | glycan array binding signal (z-score) [10]: -0.395 | glycan array binding signal (z-score) [11]: -0.262 | glycan array binding signal (z-score) [12]: 0.013 | glycan array binding signal (z-score) [13]: -0.243

B2: CLEC7A (Homo sapiens), Q9BXN2 (protein)
chain: MEYHPDLENLDEDGYTQLHFDSQSNTRIAVVSEKGSCAASPPWRLIAVILGILCLVILVIAVVLGTMAIWRSNSGSNTLENGYFLSRNKENHSQPTQSSLEDSVTPTKAVKTTGVLSSPCPPNWIIYEKSCYLFSMSLNSWDGSKRQCWQLGSNLLKIDSSNELGFIVKQVSSQPDNSFWIGLSRPQTEVPWLWEDGSTFSSNLFQIRTTATQENPSPNCVWIHVSVIYDQLCSVPSYSICEKKFSM
glycan array binding signal (z-score) [1]: 0.301 | glycan array binding signal (z-score) (Fuc(a1-2)Gal(b1-4)GlcNAc): -0.842 | glycan array binding signal (z-score) [14]: 0.278 | glycan array binding signal (z-score) [15]: -0.149 | glycan array binding signal (z-score) [16]: 0.542 | glycan array binding signal (z-score) (Gal3S(b1-4)GlcNAc6S): 1.21 | glycan array binding signal (z-score) (Gal3S6S(b1-4)GlcNAc6S): 5.19 | glycan array binding signal (z-score) [17]: 0.773 | glycan array binding signal (z-score) (GlcNAc(b1-3)GalNAc): 3.29 | glycan array binding signal (z-score) [18]: -0.613 | glycan array binding signal (z-score) (Kdn(a2-3)Gal(b1-4)GlcNAc): 0.64 | glycan array binding signal (z-score) [19]: 0.549 | glycan array binding signal (z-score) [20]: -0.22 | glycan array binding signal (z-score) [21]: 0.583 | glycan array binding signal (z-score) [22]: 4.19 | glycan array binding signal (z-score) [23]: 1.53
